In all, about 68,000 sequences were measured (“fluorescence intensity (a.u.)”: median about 9,100, highest 2% from about 16,000 on). The entries come from a sample that favours the highest values as a whole.

Chain of OsWRKY34 (Q0JBA9 entry or part of it): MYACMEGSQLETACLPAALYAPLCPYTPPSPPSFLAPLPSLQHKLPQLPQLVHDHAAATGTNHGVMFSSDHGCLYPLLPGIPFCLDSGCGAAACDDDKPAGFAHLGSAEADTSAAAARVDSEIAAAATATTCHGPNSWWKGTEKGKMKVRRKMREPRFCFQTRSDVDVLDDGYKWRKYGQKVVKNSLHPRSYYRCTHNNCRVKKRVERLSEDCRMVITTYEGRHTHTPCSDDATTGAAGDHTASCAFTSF

The target in the test is OsWRKY34 (Oryza sativa, UniProt Q0JBA9 1-250). The experiment in a line: protein-binding microarray (RPBM); PBS, 2% BSA, 51.3 ng/ul salmon testes DNA, 50 uM zinc acetate, 200 nM TF, 25 C, 1 h; high values mean tight binding. To be noted: protein: recombinant; tags: N-terminal polyhistidine and DsRed monomer fusion (pET32a); label: CyDye5-dUTP incorporated in the synthesized complementary strand; 3' TTTTT single-stranded linker to array surface; dsDNA, one strand shown. An outline of the steps:
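Per-feature fluorescence intensity (arbitrary units), read on an Axon 4000B scanner, is the binding signal. Transcription factors carrying an N-terminal polyhistidine tag and DsRed fusion were expressed in E. coli BL21-CodonPlus and purified on Ni–NTA. A custom Agilent array, made double-stranded by primer extension with Cy5-dUTP and blocked with 2% BSA, was incubated with 200 nM protein in PBS, 2% BSA, salmon testes DNA and 50 µM zinc acetate at 25 °C for 1 h and then washed.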
For “GCAACTGCACATGTGCTTATTTAGTTTCTGCATTGGTCAACGGAGTCACCTAGTGCAG”, the binding signal is 12200 fluorescence intensity (a.u.).
On to “ACCTCTTATTTGACTTTTTCACTATTTTGAAATACGAAAACGGAGTCACCTAGTGCAG”, for which the binding signal was 9360 fluorescence intensity (a.u.).
Under “GGCTTGATTTCTTCTTTTTTCTAATTTTCATATGGCTATTCGGAGTCACCTAGTGCAG” stands 9800 fluorescence intensity (a.u.); under “GATGCATTTTTGTCTGGGCGTTGTCCTTGTGGAAGCATCTCGGAGTCACCTAGTGCAG”, 10000 fluorescence intensity (a.u.).
The figure for “TATTTTTTGCTATTATCTTTCGTGTAAGCTATTTCTCTATCGGAGTCACCTAGTGCAG” is 9170 fluorescence intensity (a.u.); for “CGCAGAACACGTTTCCCAAATCTTGTACTACTACGTACTACGGAGTCACCTAGTGCAG” it is 9170 fluorescence intensity (a.u.).
As to “TGTTTGCACTTCATTCCATTCCATTCCACCTCCACTGCTTCGGAGTCACCTAGTGCAG”, the binding signal is 8390 fluorescence intensity (a.u.).
The figure for “TTTCCGCATTTCCGCTCCTCTCTTTTTTACCCTTGACATGCGGAGTCACCTAGTGCAG” is 8530 fluorescence intensity (a.u.).
The figure for “TCCAGAAGACACCCGCCTGCTCCACTGCCGTTCCTGTCGACGGAGTCACCTAGTGCAG” is 9120 fluorescence intensity (a.u.).
The figure for “CTAGCTTCGCCATCCACATTCTTCTTGCTTCTTGCTCCTCCGGAGTCACCTAGTGCAG” is 12700 fluorescence intensity (a.u.).
For “TTCTACACTCTCTTGATCAGCTCTCACCACTATGTACACTCGGAGTCACCTAGTGCAG”, the binding signal was 8860 fluorescence intensity (a.u.).
Turning to “GTTTACATGTGTAGATCTAATGATGCGTTCAATCTAGTTTCGGAGTCACCTAGTGCAG”, the binding signal was 8860 fluorescence intensity (a.u.).
Under “ATTGGATCCGGGGAGGAGGAGGTGGGGTTCGGTTTCGTGCCGGAGTCACCTAGTGCAG” stands 11600 fluorescence intensity (a.u.); under “CTCCTCTTTGTGTGTAGACTGAAAAGGTGGAAAGTTTACCCGGAGTCACCTAGTGCAG”, 9750 fluorescence intensity (a.u.).
“TCGAACTATGTTTCTGGAGTTGTTTGTGTTAAAGTCCCAACGGAGTCACCTAGTGCAG”: the binding signal was 8860 fluorescence intensity (a.u.).
Under “ACCTCTGCTGATTCTTCTTGCTGTTTCTTTGTTGCGCATTCGGAGTCACCTAGTGCAG” stands 11500 fluorescence intensity (a.u.); under “GGCGCTTTATTCAATTGGTCCGCTCTCGGTCTCCTGCACGCGGAGTCACCTAGTGCAG”, 8270 fluorescence intensity (a.u.).
The figure for “CATGTCGTCGTCGTGGTGGTGGTGGTGGTGGTGGGGCGGGCGGAGTCACCTAGTGCAG” is 43400 fluorescence intensity (a.u.).
The figure for “GTGGGGCCCACCTGTCGGGGCGGTTGATGGGCTCTTCTAGCGGAGTCACCTAGTGCAG” is 8370 fluorescence intensity (a.u.).
On to “CTTTCATATATGTGTGTGCTATGATTTGTTTTCTTCCTCACGGAGTCACCTAGTGCAG”, for which the binding signal was 11900 fluorescence intensity (a.u.).
Under “TTTTGACGACCCTAGCAATATTGCTATACACTCTTCATTCCGGAGTCACCTAGTGCAG” stands 10700 fluorescence intensity (a.u.); under “CATATACTCTATCCGTTTCTAAATATTTGACGCCGTTGACCGGAGTCACCTAGTGCAG”, 16200 fluorescence intensity (a.u.); under “CAGACCTGGAGGTTGTTGCCCTTGATGTGCGCCCAGATGACGGAGTCACCTAGTGCAG”, 8470 fluorescence intensity (a.u.).
“CACCGTTGACTTTTTCTCACATGTTTGACCATTCGTCTTACGGAGTCACCTAGTGCAG”: the binding signal is 48400 fluorescence intensity (a.u.).
The figure for “CTACTATACGTCGATGGGGAGGGAGGGAGGGTGGCTGTAGCGGAGTCACCTAGTGCAG” is 26400 fluorescence intensity (a.u.).
For the sequence “TCGTTCCTTCCTGTTGTTTCCTTTTCTTTTCCTTTATTTTCGGAGTCACCTAGTGCAG”, the binding signal was 8070 fluorescence intensity (a.u.).
On to “TTGACTGGGTTTTTCTTTTTTTTTTCTGTTTTGTTGTTTGCGGAGTCACCTAGTGCAG”, for which the binding signal was 10100 fluorescence intensity (a.u.).
The figure for “GCAGCAGGGAGGTGGGGCGCAGGAGGAAGAAGAAGAGGGACGGAGTCACCTAGTGCAG” is 13300 fluorescence intensity (a.u.).
The figure for “TTCTCCATTTTTTCATGGTTGACTCTAATCTTCATGACTACGGAGTCACCTAGTGCAG” is 8280 fluorescence intensity (a.u.); for “CCCCTCGCCGCCCTCTCTCTCACAGTCTCACGCATCCCATCGGAGTCACCTAGTGCAG” it is 8440 fluorescence intensity (a.u.).
Under “CTCTCTCTCTCTCTCTCTCTCTCTCTCGATGCCGACGCTTCGGAGTCACCTAGTGCAG” stands 11000 fluorescence intensity (a.u.); under “GCTTGCAGGGCTTGGTTGTTTCTTCTTCCGTTTTTTTTTACGGAGTCACCTAGTGCAG”, 13600 fluorescence intensity (a.u.).
On to “TATCCGTTCGCGTCCCCGCCCTCGCTTCGCCGCGGCAATGCGGAGTCACCTAGTGCAG”, for which the binding signal is 9720 fluorescence intensity (a.u.).
Under “GATAGTTGAGGGGTCGAGATTTTTGGTATTGCGGATTGGGCGGAGTCACCTAGTGCAG” stands 10400 fluorescence intensity (a.u.).
Under “TGACGCCGTTGACTTTTTCTTACATGTTTGACCATTCGTCCGGAGTCACCTAGTGCAG” stands 36700 fluorescence intensity (a.u.).
The figure for “TTCTCCGTGTTAATATCACTTACGTCAAGGACCTATTTGTCGGAGTCACCTAGTGCAG” is 8750 fluorescence intensity (a.u.).
In the case of “CGCTACCGGGTTGACTTTTTCCTATCCGTTTCTGGTCCGGCGGAGTCACCTAGTGCAG”, the binding signal was 22800 fluorescence intensity (a.u.).
For the sequence “TGAGGTTTTGGGTTCTTGGGCACTTCTTGTTCTAGCCAAGCGGAGTCACCTAGTGCAG”, the binding signal was 9900 fluorescence intensity (a.u.).
For the sequence “ATTCAACACTTTTAAAATATTTTGATTGCGGTTTCTTTTACGGAGTCACCTAGTGCAG”, the binding signal is 9530 fluorescence intensity (a.u.).
As to “TGGGAGTGTTGTTATTCTCGTGCGCGTTGTGGTTAGTGGGCGGAGTCACCTAGTGCAG”, the binding signal is 9630 fluorescence intensity (a.u.).
The figure for “TACATCCCTTGCCATCTCCATCGCCGGCTTCCTCGCCATTCGGAGTCACCTAGTGCAG” is 17100 fluorescence intensity (a.u.); for “CTTTCTTCTGTGTGGTGGGTTTTAGCCGGTTTCTCGCAATCGGAGTCACCTAGTGCAG” it is 18400 fluorescence intensity (a.u.).

Source of the values: publication PMC7819943, “Rice protein-binding microarrays: a tool to detect cis-acting elements near promoter regions in rice”.
